D1 potentiator = enhances dopamine response at the human D1 receptor. P21728. HEK293 TREx D1 cells, calcium flux, dopamine EC20 potentiation. 0.036% of 360,000 active. potentiation, % at 10 µM; in the data active = potentiation above about 30%
Target sequence (P21728 whole entry, looked up): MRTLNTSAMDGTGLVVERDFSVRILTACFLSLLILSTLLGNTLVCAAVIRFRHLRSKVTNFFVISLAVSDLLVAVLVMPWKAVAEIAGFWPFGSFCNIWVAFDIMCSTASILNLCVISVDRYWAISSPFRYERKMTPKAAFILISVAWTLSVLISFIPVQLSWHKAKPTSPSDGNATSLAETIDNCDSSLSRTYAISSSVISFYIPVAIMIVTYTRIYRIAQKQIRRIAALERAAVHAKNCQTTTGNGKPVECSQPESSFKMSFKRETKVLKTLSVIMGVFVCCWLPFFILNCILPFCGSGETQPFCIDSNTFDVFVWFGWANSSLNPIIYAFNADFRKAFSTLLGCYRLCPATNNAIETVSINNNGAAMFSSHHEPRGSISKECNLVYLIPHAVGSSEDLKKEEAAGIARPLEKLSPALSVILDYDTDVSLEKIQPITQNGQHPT
DRD3 antagonist = antagonists of human D3 dopamine receptor; D3R cells, DiscoveRx beta-arrestin luminescence, antagonist mode; active compounds read low; 2.5% of 360,000 active; P35462; AID 652054; max response, negative = inhibition, %; in the data active = max response below about -50%; inconclusive = no clear call, values can overlap the other calls
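Cells plated overnight at 1500 cells/well, then exposed to library compounds with dopamine controls for 90 minutes at 37 degrees C. DiscoveRx reagent added for 30–60 minutes at room temperature; luminescence read, quantitative HTS format.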
DRD3 agonist = activates the human D3 dopamine receptor | P35462 | D3R DiscoveRx beta-arrestin cells, luminescence, 90 min | max activation, % | 0.58% of 410,000 active; in the data active = max activation above about 30%
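Agonist-mode cell screen: cells plated at 1500/well and incubated overnight at 37 °C, then exposed to library compounds for 90 min at 37 °C. Detection reagent was added for 30–60 min at room temperature, and luminescence was read.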
D1 antagonist = human D1 dopamine receptor antagonism. 3.2% of 360,000 active. activity change, negative = inhibition, % at 10 µM. HEK293 TREx D1 cells, calcium flux, dopamine EC80; active compounds read low. P21728; in the data active = activity change below about -30%
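Antagonism measured as reduced calcium response to an EC80 dopamine addition following 180 s compound pre-read; cells were inducible HEK293 Trex D1 plated overnight at 30 C, read kinetically at 1 cycle/sec.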
D1 agonist = activates the human D1 dopamine receptor | 1% of 360,000 active | P21728 | AID 504660 | activation, % at 2 µM | HEK293 T-REx D1 cells, calcium flux, agonist mode; in the data active = activation above about 30%
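Inducible HEK293 T-REx D1 cells, force-coupled to calcium signalling, were plated at 4000 cells/well with tetracycline and held overnight at 30 C. After no-wash calcium dye loading, compound-evoked calcium rise over 180 s flagged agonists.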
Numbers stand for hits; 0 = inactive; ? = inconclusive; - = no result given. Shown are actives, neighbours in structure and some others; about 6.1% of the full set was active somewhere.

SMILES	D1 potentiator	DRD3 antagonist	DRD3 agonist	D1 antagonist	D1 agonist
O=C(Nc1ccc(N2CCN(C(=O)c3ccco3)CC2)cc1)c1ccc(Br)cc1	0	0	0	-32	0
CC1=Nc2ccccc2/C1=C\c1sc(Nc2ccc(C)cc2)nc1O	0	-54	0	0	0
C[C@H]1CN([C@@H](C)CO)C(=O)CCCn2nncc2CO[C@@H]1CN(C)S(=O)(=O)c1cccc(F)c1	-	0	0	-	-
CCc1cccc(NC(=O)C2CCCN2S(=O)(=O)c2ccc3nc(-c4ccccc4)[nH]c3c2)c1 (stereo not given)	0	-	0	0	0
CCOC(=O)C1C(=O)C=C(c2ccc(C)cc2)CC1c1ccccc1 (stereo not given)	0	0	0	0	0
Cc1ccc(NC(=O)NCc2cccnc2)cc1C	0	0	0	0	0
O=C(CC1C(=O)NCCN1C(=O)Nc1ccc(Cl)cc1)Nc1ccc(F)cc1 (stereo not given)	0	0	0	-51	0
CCC(C)NCCOCCOc1ccc(F)cc1 (stereo not given)	0	-66	0	0	0
CN1/C(=C\P(=O)(N(C)C)N(C)C)C(C)(C)c2ccccc21	0	0	31	-37	0
CCCOc1ccc(CSc2ncn[nH]2)cc1	0	-82	0	0	0
CCc1c(C)c2ccc(OCC(=O)OC(C)C)c(C)c2oc1=O	0	0	41	0	0
O=C(Nc1cc(C(F)(F)F)ccc1Cl)C(Sc1nnc(-c2cccs2)o1)c1ccccc1 (stereo not given)	0	0	0	-44.7	0
CC1C/C(=N/N2C(=O)CSC2=S)CC(C)(C)C1 (stereo not given)	0	-63.5	0	0	0
N#Cc1c(N2CCSCC2)nsc1-c1ccccc1Cl	0	0	0	0	0
CCNc1nc(Cl)nc(NC2CCCCC2)n1	0	0	0	0	0
CCOc1ccc(-c2csc(NC(=O)CSCC(=O)O)n2)c2ccccc12	0	0	44.7	0	0
Cc1cccc(-n2ncc3c(NC4CCCC4)ncnc32)c1	0	-	0	-34.4	0
CCc1ccc(/C=N/Nc2ncnc3nc[nH]c23)cc1	0	0	0	0	0
CCOCCCN(C)C1CCN(C(=O)c2oc3ccccc3c2NC(=O)Cc2ccc(F)cc2)CC1	0	-71	0	0	0
CCOC(=O)C1=CCC(c2ccccc2C)N(S(=O)(=O)c2ccc(C)cc2)C1 (stereo not given)	-	-50.3	0	-	-
O=C(CCSc1ccc(Cl)cc1)N1CCN(S(=O)(=O)c2ccccc2)CC1	0	0	0	0	0
COc1ccc(/C=C/C(=O)N2CCCc3ccccc32)cc1	0	0	0	-31.6	0
CN(C)c1ccc(/C=C/C=C2/SC(=S)N(c3ccccc3)C2=O)cc1	-	-66.6	0	-	-
CC1CC(C)CN(C(=O)Cn2nnc(-c3ccc(Br)cc3)n2)C1 (stereo not given)	0	0	0	0	0
CC(c1ccccc1)n1c(S(=O)(=O)O)nc2ccccc21 (stereo not given)	0	0	0	0	0
SMILES	D1 potentiator	DRD3 antagonist	DRD3 agonist	D1 antagonist	D1 agonist
CC(C)Oc1ccc(CNC(=O)C(C)n2ccc3cc(S(=O)(=O)N4CCCCCC4)ccc32)cc1 (stereo not given)	0	-	0	0	0
Cc1ccc(OCC(=O)Nc2ccc(S(=O)(=O)Nc3ncccn3)cc2)c(C(C)(C)C)c1	0	-	0	-31	0
COc1ccc2[nH]cc(C(O)CN3CCN(c4ccccc4F)CC3)c2c1 (stereo not given)	0	-63	0	-62	0
COC(=O)c1ccc(C23CC4(C2)[C@H](CN(C)[C@@H]4c2ccccc2)C3c2ccc(C(F)(F)F)cc2)cc1 (stereo not given in full)	0	0	0	-52.1	0
C/C(=N\NC(=O)c1ccc(Cn2cc(Br)cn2)o1)c1ccc(NC(=O)c2ccoc2C)cc1	0	0	0	-42.8	0
CC(O)CNc1nc2sc3c(c2c(=O)n1Cc1ccco1)CCCCC3 (stereo not given)	0	0	0	0	34
COc1ccc(CCN(C)C2CCCN(S(=O)(=O)N(C)C)C2)cc1OC (stereo not given)	-	0	0	-	-
Nc1cccc(-c2nc3ccc(C(=O)c4ccccc4)cc3[nH]2)c1	0	0	0	-31	0
COc1ccccc1NC(=S)NNC(=O)c1cc(C)nn1C	0	-70	0	0	0
Nc1sccc1C(=O)N1CCN(c2ccccc2)CC1	-	?	0	-	-
CCN(CC)S(=O)(=O)c1ccc(O)c(NC(=O)CN2CCc3ccccc3C2)c1	0	0	0	0	0
CCc1nc2c(OCC=C(C)C)cccn2c1N(C)C(=O)c1ccc(OC)cc1	-	-61	0	-	-

High-throughput results: PubChem, National Center for Advancing Translational Sciences (NCATS)
